Values joined by “and” are separate entries in the source; they are usually repeats but may differ in a detail not shown here. Equal values may be shown once. Inconclusive results are not listed. Active and inactive are the calls of the source. Unless noted, calls follow the shape of the dose curve; as a rule, active = well fitted curve in the direction sought with a large enough effect; inconclusive = small, poorly fitted or top-dose-only effect, or another doubt; inactive = no such curve, though single readings can be large; an effect the other way counts as inactive or inconclusive.
Key:
[1] = qHTS Assay for Identification of Small Molecule Agonists for Thrombopoietin (TPO) Signaling Pathway (AID 917)
Outline: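 Luciferase reporter (Glycoprotein IIb promoter) in IL-3-deprived Ba/F3 cells carrying human TPO receptor; compounds co-added with 26 pM TPO, incubated 24 h, 37 C. Steadylite luminescence measured after 10 min.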

[2] = molecular target: Muscarinic acetylcholine receptor M1 (Rattus norvegicus) (UniProt P08482); assay: qHTS Assay for Antagonists of Acetylcholine Muscarinic M1 Receptor: Kinetic Measurement of Intracellular Calcium Response (AID 943); also: nearly all actives have a fitted effect of over 75% in size; also: potency is read from the fitted curve at half-maximal effect
Outline: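 Antagonism is measured as inhibition of the carbachol-evoked calcium rise in CHO cells transfected with rat M1. Cells are dye-loaded, exposed to compound for 10 min, then stimulated with 100 nM carbachol (EC80).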

[3] = molecular target: Muscarinic acetylcholine receptor M1 (Rattus norvegicus) (UniProt P08482); assay: qHTS Assay for Antagonists of Acetylcholine Muscarinic M1 Receptor: Measurement of IP-One Response (AID 944); also: nearly all actives have a fitted effect of over 75% in size; also: potency is read from the fitted curve at half-maximal effect
Outline: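 Antagonist mode with rat M1 receptor transfected into CHO cells. Compound is added first for 10 min, carbachol at its EC80 follows for 30 min, and lysis reagents then allow TR-FRET detection of accumulated IP1.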

[4] = molecular target: Pyruvate kinase (Leishmania mexicana) (UniProt Q27686); assay: qHTS Validation Assay for Inhibitors of Leishmania Mexicana Pyruvate Kinase (AID 945)
Outline: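 Luminescent ATP detection (PKLight) after a 1 h room-temperature reaction of 0.2 nM LmPYK E451W mutant with 0.5 mM PEP and 0.1 mM ADP at pH 7.2. Activity is normalized to DMSO-only control wells.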

[5] = molecular target: Pyruvate kinase PKM (Homo sapiens) (UniProt P14618); assay: qHTS Assay for Activators of Human Muscle Pyruvate Kinase (AID 954; active = well fitted curve in the direction sought with a large enough effect, not every such curve was filed as active)
Outline: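 PKM2, human, >95% pure, 0.1 nM; PEP 0.5 mM (Km), ADP 0.1 mM; 50 mM imidazole pH 7.2, 50 mM KCl, 0.01% Tween 20, 0.05% BSA; 1 h RT; luciferase luminescence readout.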

[6] = molecular target: Alpha-galactosidase (Coffea arabica) (UniProt Q42656); assay: Counterscreen for Glucocerebrosidase Inhibitors: qHTS Assay for Coffee Bean alpha-Galactosidase at pH 4.5 (AID 957); also: series mostly up to about 77 µM
Outline: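 Enzyme is added first (2 nM final), then compounds titrated from 0.7 nM to 77 uM, then 80 uM 4-methylumbelliferyl alpha-D-galactopyranoside; after 20 min at room temperature a pH 10 NaOH/glycine stop precedes fluorescence reading at 365/440 nm.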

[7] = Cell Viability - LYMP2-001 (AID 921); also: nearly all actives have a fitted effect of over 70% in size; also: potency is read from the fitted curve at half-maximal effect
Outline: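 Cellular ATP loss read by luciferase luminescence after 24 h compound exposure at 37 C in complete medium. LYMP2-001 lymphoblastoid cells, 2500/well; qHTS concentration-response data fitted with Hill equation for AC50.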

[8] = MultiTox-Fluor Cytotoxicity Assay - LYMP1-001 - Dead Cells (AID 946);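 also: cells exposed to compound for 16 h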
Outline: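 Seed 2500 LYMP1-001 cells/well, incubate 5 hr at 37 C; add compound, 16 hr at 37 C; add MultiTox-Fluor reagent, 60 min RT; read dead-cell fluorescence Ex/Em=485/520. Normalize to DMSO and 15 uM tetraoctylammonium bromide.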

[9] = MultiTox-Fluor Cytotoxicity Assay - LYMP1-001 - Live Cells (AID 947); also: potency is read from the fitted curve at half-maximal effect
[10] = Cell Viability - LYMP1-002 - Assay at 16 hr (AID 948); also: potency is read from the fitted curve at half-maximal effect
Outline: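 ATP luminescence (CellTiter-Glo) was measured after 16 hr compound exposure at 37 C of 2500 lymphoblastoid LYMP1-002 cells per well. Concentration-response curves were fitted with the Hill equation to give AC50.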

[11] = MultiTox-Fluor Cytotoxicity Assay - LYMP1-003 - Dead Cells (AID 961);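 also: cells exposed to compound for 16 h at 37 °C; nearly all actives have a fitted effect of over 70% in size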; also: potency is read from the fitted curve at half-maximal effect
Outline: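 LYMP1-003 lymphoblastoid, 2500 cells/well, 5 hr settle then 16 hr cpd at 37 C; MultiTox-Fluor reagent 60 min RT; Ex/Em 485/520 dead-cell signal; norm. DMSO = 0%, 15 uM tetraoctylammonium bromide = 100%; Hill AC50.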

[12] = MultiTox-Fluor Cytotoxicity Assay - LYMP1-003 - Live Cells (AID 962);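 also: cells exposed to compound for 16 hours at 37 °C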; also: potency is read from the fitted curve at half-maximal effect
Outline: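 Acute cytotoxicity is scored as a drop in live-cell protease activity in human lymphoblastoid LYMP1-003 cells after 16 hr compound exposure at 37 C. AC50 values come from Hill-equation modelling of concentration-response data.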

[13] = Cell Viability - LYMP1-003 - Assay at 24 hr (AID 963); also: potency is read from the fitted curve at half-maximal effect
Outline: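 Cytotoxicity is scored as a concentration-dependent fall in ATP-linked luciferase signal in human lymphoblastoid LYMP1-003 cells treated 24 hr at 37 C in complete culture medium.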

[14] = Cell Viability - LYMP1-003 - Assay at 40 hr (AID 964); also: nearly all actives have a fitted effect of over 60% in size; also: potency is read from the fitted curve at half-maximal effect
Outline: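 Luminescent ATP signal (CellTiter-Glo) served as the viability read-out after 40 hr compound treatment of human lymphoblastoid LYMP1-003 cells at 37 C. Decreases in ATP were fitted with the Hill equation to give AC50.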

[15] = Cell Viability - LYMP2-004 (AID 966); also: nearly all actives have a fitted effect of over 65% in size; also: potency is read from the fitted curve at half-maximal effect
Outline: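 qHTS cytotoxicity: human lymphoblastoid line, 24 hr compound treatment, 37 C, complete medium. Viability read as cellular ATP via luciferase luminescence; tetraoctylammonium bromide served as positive control.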

[16] = Cell Viability - LYMP2-005 (AID 967); also: series mostly up to about 92 µM
Outline: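 LYMP2-005 human lymphoblastoid cells (2500/well) were treated with compounds for 24 h at 37 C. Intracellular ATP was then measured by CellTiter-Glo luminescence after 30 min at room temperature. AC50 values came from Hill-equation fits of qHTS concentration-response data.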

[17] = Cell Viability - LYMP2-009 (AID 968); also: nearly all actives have a fitted effect of over 55% in size; also: potency is read from the fitted curve at half-maximal effect
[18] = Cell Viability - LYMP2-011 (AID 969); also: nearly all actives have a fitted effect of over 60% in size; also: potency is read from the fitted curve at half-maximal effect
Outline: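 In this qHTS cytotoxicity format, compounds are tested across concentrations on human lymphoblastoid cells in complete medium for 24 hours at 37 C. Viability is taken as cellular ATP measured by luciferase luminescence.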

[19] = qHTS Assay for Identification of Small Molecule Antagonists for Thrombopoietin (TPO) Signaling Pathway (AID 918); conditions: TPO-dependent cell signaling reporter, antagonist mode; also: potency is read from the fitted curve at half-maximal effect; nearly all actives have a fitted effect of over 60% in size
Outline: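 Inhibitors of TPO signaling are sought by stimulating IL-3-starved murine Ba/F3 cells (human TPO receptor, Glycoprotein IIb-driven luciferase) with TPO at its EC50 of 26 pM alongside compound. After 24 hrs at 37 C, reporter luminescence is measured.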

[20] = Confirmation and Secondary Assay for Modulators of Hemoglobin Beta Chain Splicing at IVS2 705 locus (AID 930);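 also: HeLa cells stably expressing the EGFP-705 splicing reporter; GFP fluorescence per well restored by corrected splicing of the IVS2-705 intron in EGFP; series mostly up to about 46 µM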
Outline: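 Read-out: total peak GFP fluorescence per well (488 nm excitation, 500-520 nm emission) by laser-scanning cytometry. Cells: HeLa EGFP-705 splicing reporter, 2 days compound exposure in Optimem/2% FCS.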

Measured: Potency

Pyruvate kinase (Leishmania mexicana), sequence (Q27686 2-499 E452W): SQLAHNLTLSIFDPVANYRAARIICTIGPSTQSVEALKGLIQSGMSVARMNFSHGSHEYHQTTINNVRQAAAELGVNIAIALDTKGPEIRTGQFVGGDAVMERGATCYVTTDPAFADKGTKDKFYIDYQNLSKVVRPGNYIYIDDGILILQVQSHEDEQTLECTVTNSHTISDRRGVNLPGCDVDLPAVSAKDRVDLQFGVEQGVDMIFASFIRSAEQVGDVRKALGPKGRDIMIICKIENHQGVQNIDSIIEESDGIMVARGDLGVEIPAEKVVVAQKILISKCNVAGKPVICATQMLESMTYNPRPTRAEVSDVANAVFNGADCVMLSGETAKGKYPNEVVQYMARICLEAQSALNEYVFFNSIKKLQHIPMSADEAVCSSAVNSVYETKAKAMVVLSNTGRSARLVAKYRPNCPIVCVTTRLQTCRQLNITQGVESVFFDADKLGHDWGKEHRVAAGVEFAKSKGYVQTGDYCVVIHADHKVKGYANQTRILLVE
Pyruvate kinase PKM (Homo sapiens), sequence (P14618 whole entry, looked up): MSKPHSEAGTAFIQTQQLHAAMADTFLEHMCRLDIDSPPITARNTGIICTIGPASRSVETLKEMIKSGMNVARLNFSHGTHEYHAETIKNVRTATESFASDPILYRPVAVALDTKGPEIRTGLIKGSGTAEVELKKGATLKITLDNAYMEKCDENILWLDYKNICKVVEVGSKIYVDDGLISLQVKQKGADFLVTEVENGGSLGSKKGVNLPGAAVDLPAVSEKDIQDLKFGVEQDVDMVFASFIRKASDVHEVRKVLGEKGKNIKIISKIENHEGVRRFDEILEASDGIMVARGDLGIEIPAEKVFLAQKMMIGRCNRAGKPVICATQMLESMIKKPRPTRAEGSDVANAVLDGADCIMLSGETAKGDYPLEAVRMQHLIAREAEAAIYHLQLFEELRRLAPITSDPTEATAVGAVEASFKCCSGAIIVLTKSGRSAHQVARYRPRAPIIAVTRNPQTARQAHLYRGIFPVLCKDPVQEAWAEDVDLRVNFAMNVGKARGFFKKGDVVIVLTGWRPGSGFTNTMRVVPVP
Muscarinic acetylcholine receptor M1 (Rattus norvegicus), sequence (P08482 whole entry, looked up): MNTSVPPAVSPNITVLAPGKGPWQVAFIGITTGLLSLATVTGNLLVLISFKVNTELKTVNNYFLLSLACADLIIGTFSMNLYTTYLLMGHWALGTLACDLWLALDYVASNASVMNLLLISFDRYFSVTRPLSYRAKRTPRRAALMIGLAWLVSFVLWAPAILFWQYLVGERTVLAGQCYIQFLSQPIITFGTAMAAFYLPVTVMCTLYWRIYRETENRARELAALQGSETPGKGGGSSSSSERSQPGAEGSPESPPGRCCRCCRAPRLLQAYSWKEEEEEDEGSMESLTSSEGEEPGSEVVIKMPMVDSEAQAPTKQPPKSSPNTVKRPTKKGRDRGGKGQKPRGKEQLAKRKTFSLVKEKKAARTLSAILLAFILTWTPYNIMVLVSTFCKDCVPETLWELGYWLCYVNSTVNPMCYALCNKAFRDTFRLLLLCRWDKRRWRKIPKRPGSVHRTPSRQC
Alpha-galactosidase (Coffea arabica), sequence (Q42656 whole entry, looked up): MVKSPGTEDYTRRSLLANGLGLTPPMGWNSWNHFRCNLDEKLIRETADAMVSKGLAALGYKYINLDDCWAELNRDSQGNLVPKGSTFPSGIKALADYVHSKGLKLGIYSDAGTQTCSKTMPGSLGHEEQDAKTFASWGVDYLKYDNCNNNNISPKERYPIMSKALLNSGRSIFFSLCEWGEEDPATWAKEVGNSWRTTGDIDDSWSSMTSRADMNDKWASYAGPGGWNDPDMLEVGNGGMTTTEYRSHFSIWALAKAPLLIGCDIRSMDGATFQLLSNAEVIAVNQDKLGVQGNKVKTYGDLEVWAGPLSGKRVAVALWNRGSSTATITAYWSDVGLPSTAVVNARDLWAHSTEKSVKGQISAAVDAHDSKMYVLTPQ

C[C@@H]1O[C@H](C[N+](C)(C)C)C[C@H]1O
inactive: [1] | [2] | [3] | [4] | [5] | [6]

CCCCC(CC)COC(=O)c1ccccc1C(=O)OCC(CC)CCCC (centres undefined)
inactive: [7] | [8] | [9] | [10] | [11] | [12] | [13] | [14] | [15] | [16] | [17] | [18]

CCCCOC(=O)c1ccccc1C(=O)OCc1ccccc1
inactive: [7] | [8] | [9] | [10] | [11] | [12] | [13] | [14] | [15] | [16] | [17] | [18]

O=C(O)C(Cl)Cl
inactive: [7] | [8] | [9] | [10] | [11] | [12] | [13] | [14] | [15] | [16] | [17] | [18]

COc1ccc2c(c[n+](C)c3c4cc5c(cc4ccc23)OCO5)c1OC
active: [19] 2000 nM | [3] 35.5 µM
inactive: [2] | [4] | [5] | [6]

CC(=O)[O][Hg][c]1ccccc1
inactive: [20]
active: [7] 501 nM | [9] 5010 nM | [10] 6310 nM | [11] 2510 nM | [12] 3160 nM | [13] 3160 nM | [14] 1580 nM | [15] 1000 nM | [17] 501 nM | [18] 1000 nM

COC(C)(C)CCCC(C)C/C=C/C(C)=C/C(=O)OC(C)C (centres undefined)
inactive: [7] | [20] | [8] | [9] | [10] | [11] | [12] | [13] | [14] | [15] | [16] | [17] | [18]

NC(=NCCC[C@H](N)C(=O)O)N[N+](=O)[O-]
inactive: [1] | [2] | [3] | [4] | [5] | [6]

O=C(O)CC[N+](=O)[O-]
inactive: [1] | [20] | [3] | [4] | [5] | [6]

CCCN1CCC[C@H](c2cccc(O)c2)C1
inactive: [1] | [3] | [4] | [5] | [6]

NC(N)=NOCCC(N)C(=O)O (centres undefined)
inactive: [1] | [20] | [2] | [4] | [5] | [6]

NCCc1c[nH]c2ccc(O)cc12
inactive: [1] | [4] | [5] | [6]

Cn1cnc(CCN)c1
inactive: [1] | [2] | [3] | [4] | [5] | [6]

CC(=O)NCCc1c[nH]c2ccccc12
inactive: [1] | [2] | [3] | [4] | [5] | [6]

Clc1cnc(Oc2ccc(Oc3ncc(Cl)cc3Cl)cc2)c(Cl)c1
inactive: [1] | [3] | [4] | [5] | [6]

Cc1c(C(=O)c2cccc3ccccc23)c2cccc3c2n1[C@H](CN1CCOCC1)CO3
inactive: [4] | [5] | [6]
active: [19] 12600 nM

CC[C@@]1(O)C(=O)OCc2c1cc1n(c2=O)Cc2cc3ccccc3nc2-1
active: [19] 126 nM
inactive: [20] | [4] | [5] | [6]

O=[N+]([O-])c1c(Cl)c(Cl)cc(Cl)c1Cl
inactive: [7] | [8] | [9] | [10] | [11] | [12] | [13] | [14] | [15] | [16] | [17] | [18]

CC(C)Oc1cccnc1N(C)C1CCN(Cc2ccccc2)CC1
inactive: [1] | [4] | [5] | [6]

CCCN1CCO[C@@H]2c3cc(O)ccc3OC[C@H]21
inactive: [1] | [3] | [4] | [5] | [6]

O=[N+]([O-])c1c2ccccc2cc2ccccc12
inactive: [7] | [8] | [9] | [10] | [11] | [12] | [13] | [14] | [15] | [16] | [17] | [18]

CN[C@@H]1C[C@@H](c2ccc(Cl)c(Cl)c2)c2ccccc21
inactive: [3] | [4] | [5] | [6]
active: [19] 12600 nM | [2] 2.24 µM

CN(C)NC(=O)CCC(=O)O
inactive: [7] | [8] | [9] | [10] | [11] | [12] | [13] | [14] | [15] | [16] | [17] | [18]

Cc1nccc2c1[nH]c1ccccc12
inactive: [1] | [20] | [3] | [4] | [5] | [6]

CC1=NN=C(c2ccc(N)cc2)c2cc3c(cc2C1)OCO3
inactive: [1] | [3] | [4] | [5] | [6]

COc1ccc(C(c2ccc(OC)cc2)C(Cl)(Cl)Cl)cc1
inactive: [7] | [20] | [8] | [9] | [10] | [11] | [12] | [13] | [14] | [15] | [16] | [17] | [18]

CCCN(CCC)[C@@H]1CCc2ccc(O)cc2C1
active: [2] 5.01 µM and 282 nM | [3] 5.01 µM and 3.98 µM
inactive: [1] | [4] | [5] | [6]

Cc1nc(-c2ccc(-c3ccc(C(=O)N4CCc5cc6c(cc54)C4(CCN(C)CC4)CO6)cc3)c(C)c2)no1
active: [19] 12600 nM
inactive: [4] | [5] | [6]

NCc1cc(=O)[nH]o1
inactive: [1] | [2] | [3] | [4] | [5] | [6]

CNCCc1c[nH]c2ccc(O)cc12
inactive: [1] | [2] | [3] | [4] | [5] | [6]

c1cc2ccc3cccc4ccc(c1)c2c34
inactive: [7] | [8] | [9] | [10] | [11] | [12] | [13] | [14] | [15] | [16] | [17] | [18]

O=C(O)Cc1cnc[nH]1
inactive: [1] | [3] | [4] | [5] | [6]

Reference: PubChem BioAssay (NCATS)
